Values without a mark were called inactive. Results filed as inconclusive are left out. Activity calls are given as the source filed them. Unless noted, calls come from the whole dose curve; as a rule, active = well fitted curve in the direction sought with a large enough effect; inconclusive = small, poorly fitted or top-dose-only effect, or another doubt; inactive = no such curve, though single readings can be large; an effect the other way counts as inactive or inconclusive.

Test [1] can be described thus: qHTS assay for measurement of the activity of small molecule inhibitors on Zika virus induced Caspase-3 activity in human iPSC derived neural progenitor cells (hNPCs) (AID 1224857). Note: nearly all actives have a fitted effect of over 65% in size. The essentials:
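Human iPSC-derived neural progenitor cells pretreated 1 hr with compounds, then infected with Zika virus (2 FFU/cell) for 6 hours at 37 C. Caspase-3/7 measured by Caspase-Glo luminescence; % inhibition calculated from induction scaled to uninfected (0%) and infected (100%) wells.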
(Quantitative high-throughput screening tests each substance at several concentrations.)

The nature of test [2]: qHTS assay for measurement of the activity of small molecule inhibitors on Zika virus induced Caspase-3 activity in human astrocytoma cells (AID 1224859). The gist of the method:
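SNB-19 astrocytoma cells, 250/well, pretreated 1 h with compounds, then Zika virus at 2 FFU/cell for 6 h at 37 C; Caspase-Glo 3/7 luminescence after 30 min; percent inhibition normalised to uninfected and infected controls.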

For test [3], the target named is Atrial natriuretic peptide receptor 1 (Homo sapiens) (UniProt P16066). The experiment in a line: Natriuretic polypeptide receptor (hNpr1) antagonism - Pilot screen (AID 1347049; calls by dose curve;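 note: agonist-evoked cGMP luminescence read 20 min after hNppA addition; series mostly up to about 58 µM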). The essentials: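 Readout is cGMP-driven firefly luciferase luminescence in HEK293 cells carrying hNpr1 and a PDE5-domain GloSensor, read before and 20 min after 0.1 nM hNppA stimulation. Cells had 2% substrate reagent for 2 h and test compound for 30 min.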
Atrial natriuretic peptide receptor 1 (Homo sapiens), sequence (P16066 whole entry, looked up): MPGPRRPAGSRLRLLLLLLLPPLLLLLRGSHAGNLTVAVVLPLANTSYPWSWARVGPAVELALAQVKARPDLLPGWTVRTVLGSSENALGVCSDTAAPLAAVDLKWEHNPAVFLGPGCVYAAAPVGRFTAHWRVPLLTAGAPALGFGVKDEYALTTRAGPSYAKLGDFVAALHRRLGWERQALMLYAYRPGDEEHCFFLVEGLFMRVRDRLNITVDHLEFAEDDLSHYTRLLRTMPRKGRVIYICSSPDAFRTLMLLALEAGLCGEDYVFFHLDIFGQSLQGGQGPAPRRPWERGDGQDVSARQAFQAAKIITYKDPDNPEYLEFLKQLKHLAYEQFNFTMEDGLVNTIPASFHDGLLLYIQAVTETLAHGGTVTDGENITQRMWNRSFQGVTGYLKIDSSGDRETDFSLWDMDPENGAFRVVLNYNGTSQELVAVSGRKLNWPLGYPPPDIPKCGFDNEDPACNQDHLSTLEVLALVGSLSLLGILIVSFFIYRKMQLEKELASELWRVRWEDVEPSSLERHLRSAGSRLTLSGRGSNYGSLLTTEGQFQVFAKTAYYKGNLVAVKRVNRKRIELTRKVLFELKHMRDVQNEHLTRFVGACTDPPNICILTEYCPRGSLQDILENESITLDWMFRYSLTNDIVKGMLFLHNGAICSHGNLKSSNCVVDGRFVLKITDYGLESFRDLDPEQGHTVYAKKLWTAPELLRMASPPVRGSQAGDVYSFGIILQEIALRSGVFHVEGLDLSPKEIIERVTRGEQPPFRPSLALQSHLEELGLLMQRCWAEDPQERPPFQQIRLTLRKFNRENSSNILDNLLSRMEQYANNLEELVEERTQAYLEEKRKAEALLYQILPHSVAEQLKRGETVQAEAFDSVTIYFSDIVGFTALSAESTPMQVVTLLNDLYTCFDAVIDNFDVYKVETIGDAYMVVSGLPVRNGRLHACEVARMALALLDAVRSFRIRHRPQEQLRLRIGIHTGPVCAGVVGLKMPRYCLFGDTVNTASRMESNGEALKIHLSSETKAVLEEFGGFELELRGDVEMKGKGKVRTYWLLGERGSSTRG

For test [4], the target named is Atrial natriuretic peptide receptor 2 (Homo sapiens) (UniProt P20594). The experiment in a line: Natriuretic polypeptide receptor (hNpr2) antagonism - Pilot subtype selectivity assay (AID 1347050; calls by dose curve; note: potency is the fitted concentration of half-maximal effect). The gist of the method:
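Pilot selectivity screen against hNpr2: HEK293 cGMP-sensor cells are treated with LOPAC1280 compounds, then with hNppC peptide at 1 nM final. The cGMP-driven luminescence change over 20 min at room temperature is the read-out.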

Test [5] is described as follows: NS1 protein of Zika virus - qHTS assay to identify small molecule inhibitors in human HEK 293 cells (AID 1347053). Note: series mostly up to about 46 µM; nearly all actives have a fitted effect of over 55% in size. The essentials:
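HEK 293 cells pretreated with compound for 1 h, then infected with ZIKV MR766 (MOI 0.5) for 24 h at 37 C. NS1 detected by TR-FRET with two anti-NS1 antibodies; normalized to uninfected (0%) and infected (100%) wells.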

Test [6] concerns the target T1, Tyrosine-protein phosphatase non-receptor type substrate 1 (Homo sapiens) + Leukocyte surface antigen CD47 (Homo sapiens) (UniProt P78324+Q08722). The test can be described thus: CD47-SIRPalpha protein protein interaction - HTRF assay qHTS validation (AID 1347058; active = well fitted curve in the direction sought with a large enough effect in the signal ratio, not every such curve was filed as active; the % refers to the signal ratio;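 note: recombinant soluble extracellular CD47 with His tag and biotinylated SIRPalpha domains; series mostly up to about 38 µM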). The gist of the method:
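TR-FRET read (Ch1/Ch2 ratio) of soluble extracellular CD47 and Avi-biotinylated SIRPalpha domains in PBS pH 7.4 with 0.05% IGEPAL; 7-point compound titration. Sequential 30 min room-temperature steps; non-biotinylated SIRPalpha as control inhibitor.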

Test [7] deals with T1, Tyrosine-protein phosphatase non-receptor type substrate 1 (Homo sapiens) + Leukocyte surface antigen CD47 (Homo sapiens). The experiment in a line: CD47-SIRPalpha protein protein interaction - Alpha assay qHTS validation (AID 1347059).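 Note: bead proximity luminescence from CD47 binding SIRPalpha after compound preincubation with SIRPalpha.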 Note: potency is the fitted concentration of half-maximal effect. The gist of the method:
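Binding is measured by AlphaScreen proximity: Ni-NTA acceptor beads capture His-CD47, streptavidin donor beads capture biotin-SIRPalpha. Each of three additions (SIRPalpha with compound, CD47, beads) incubates 30 min at room temperature protected from light.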

For test [8], the target named is Parathyroid hormone/parathyroid hormone-related peptide receptor (Homo sapiens) (UniProt Q03431). The experiment in a line: qHTS for PTHR1 Agonists: Optimization Screen against the NCGC LOPAC library (AID 1347079).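 Note: GloSensor cAMP luminescence in HEK-293 GP2 cells expressing human PTHR1 with IBMX.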 The gist of the method:
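Compounds were tested across a qHTS titration. PTHR1-expressing GP2 cells report cAMP rises via GloSensor luminescence after 1 hr compound exposure at 37C with IBMX present.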

In test [9] the target is N-terminal Xaa-Pro-Lys N-methyltransferase 1 (Homo sapiens) (UniProt Q9BV86). The experiment in a line: qHTS Assay for Inhibitors of N-terminal methyltransferase 1 (NTMT1): LOPAC validation of the NTMT1 SAHH-coupled ThioGlo3 Assay (AID 1347143).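 Note: SAH from peptide methylation measured as thiol fluorescence via SAHH coupling and ThioGlo3; nearly all actives have a fitted effect of over 70% in size.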 Note: potency is the fitted concentration of half-maximal effect. The gist of the method: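 Inhibition of NTMT1 methylation of peptide SPKRIA is followed by converting SAH with SAHH and labelling the released thiol with ThioGlo3. Plates are read at 340/450nm before and 30 min after reagent addition, both at room temperature.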
N-terminal Xaa-Pro-Lys N-methyltransferase 1 (Homo sapiens), sequence (Q9BV86 whole entry, looked up): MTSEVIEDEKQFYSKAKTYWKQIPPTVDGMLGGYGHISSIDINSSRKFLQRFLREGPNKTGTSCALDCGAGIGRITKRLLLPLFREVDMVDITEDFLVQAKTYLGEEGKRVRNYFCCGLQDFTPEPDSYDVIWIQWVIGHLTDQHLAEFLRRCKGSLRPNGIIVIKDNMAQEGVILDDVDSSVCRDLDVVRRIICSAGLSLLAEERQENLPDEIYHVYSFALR

Test [10] has as its system Zika virus NS2B-NS3 protease (unlinked). The experiment in a line: Optimization of GU AMC qHTS for Zika virus inhibitors: Unlinked NS2B-NS3 protease assay (AID 1347151). Note: nearly all actives have a fitted effect of over 80% in size. Note: potency is the fitted concentration of half-maximal effect. The essentials: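 Unlinked protease (25 nM final); buffer 10 mM Tris-HCl pH 8.0 + 0.01% Tween 20; AMC substrate; 15 min RT, dark; Δfluorescence normalized to no-inhibitor/no-enzyme controls; 4-parameter Hill fit.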

Test [11] is described as follows: Natriuretic polypeptide receptor (hNpr1) antagonism - Pilot counterscreen GloSensor control cell line (AID 1347045; calls by dose curve; note: potency is the fitted concentration of half-maximal effect). The essentials:
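This counterscreen uses HEK293 cells expressing the GIP/pGS-40F cGMP biosensor. Compound-treated cells are challenged with 50 uM sodium nitroprusside, and the luciferase signal is compared before and after stimulation.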
(The purpose of a counterscreen is to sort out artefacts and off-target activity.)

In test [12] the target is T1, Tyrosine-protein phosphatase non-receptor type substrate 1 (Homo sapiens) + Leukocyte surface antigen CD47 (Homo sapiens). The experiment in a line: CD47-SIRPalpha protein protein interaction - LANCE assay qHTS validation (AID 1347057; active = well fitted curve in the direction sought with a large enough effect in the signal ratio, with a control signal flat, not every such curve was filed as active; the % refers to the signal ratio; note: series mostly up to about 38 µM). The gist of the method:
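First, His-tagged CD47 and Eu-labelled anti-His antibody met the compound for 30 min; next, site-specifically biotinylated SIRPalpha was added for 30 min; finally streptavidin-APC was added before reading the TR-FRET ratio.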
A general note: In TR-FRET formats the signal depends on donor and acceptor labels being close together.

Parathyroid hormone/parathyroid hormone-related peptide receptor (Homo sapiens), sequence (Q03431 whole entry, looked up): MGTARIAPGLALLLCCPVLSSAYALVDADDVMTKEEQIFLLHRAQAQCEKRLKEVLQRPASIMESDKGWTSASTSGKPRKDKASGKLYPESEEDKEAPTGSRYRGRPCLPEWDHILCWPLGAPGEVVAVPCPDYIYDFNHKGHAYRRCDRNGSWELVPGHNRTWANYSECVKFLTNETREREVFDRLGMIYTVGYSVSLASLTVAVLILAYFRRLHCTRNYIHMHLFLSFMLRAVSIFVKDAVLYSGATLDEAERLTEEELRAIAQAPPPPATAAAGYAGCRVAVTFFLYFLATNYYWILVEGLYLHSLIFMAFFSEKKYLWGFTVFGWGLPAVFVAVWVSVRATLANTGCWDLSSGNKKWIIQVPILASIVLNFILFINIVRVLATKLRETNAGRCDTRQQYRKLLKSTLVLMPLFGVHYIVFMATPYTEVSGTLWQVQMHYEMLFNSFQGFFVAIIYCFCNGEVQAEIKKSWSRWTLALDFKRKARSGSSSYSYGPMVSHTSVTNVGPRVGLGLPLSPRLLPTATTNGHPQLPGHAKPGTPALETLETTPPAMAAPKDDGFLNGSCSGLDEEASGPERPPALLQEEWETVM
Atrial natriuretic peptide receptor 2 (Homo sapiens), sequence (P20594 whole entry, looked up): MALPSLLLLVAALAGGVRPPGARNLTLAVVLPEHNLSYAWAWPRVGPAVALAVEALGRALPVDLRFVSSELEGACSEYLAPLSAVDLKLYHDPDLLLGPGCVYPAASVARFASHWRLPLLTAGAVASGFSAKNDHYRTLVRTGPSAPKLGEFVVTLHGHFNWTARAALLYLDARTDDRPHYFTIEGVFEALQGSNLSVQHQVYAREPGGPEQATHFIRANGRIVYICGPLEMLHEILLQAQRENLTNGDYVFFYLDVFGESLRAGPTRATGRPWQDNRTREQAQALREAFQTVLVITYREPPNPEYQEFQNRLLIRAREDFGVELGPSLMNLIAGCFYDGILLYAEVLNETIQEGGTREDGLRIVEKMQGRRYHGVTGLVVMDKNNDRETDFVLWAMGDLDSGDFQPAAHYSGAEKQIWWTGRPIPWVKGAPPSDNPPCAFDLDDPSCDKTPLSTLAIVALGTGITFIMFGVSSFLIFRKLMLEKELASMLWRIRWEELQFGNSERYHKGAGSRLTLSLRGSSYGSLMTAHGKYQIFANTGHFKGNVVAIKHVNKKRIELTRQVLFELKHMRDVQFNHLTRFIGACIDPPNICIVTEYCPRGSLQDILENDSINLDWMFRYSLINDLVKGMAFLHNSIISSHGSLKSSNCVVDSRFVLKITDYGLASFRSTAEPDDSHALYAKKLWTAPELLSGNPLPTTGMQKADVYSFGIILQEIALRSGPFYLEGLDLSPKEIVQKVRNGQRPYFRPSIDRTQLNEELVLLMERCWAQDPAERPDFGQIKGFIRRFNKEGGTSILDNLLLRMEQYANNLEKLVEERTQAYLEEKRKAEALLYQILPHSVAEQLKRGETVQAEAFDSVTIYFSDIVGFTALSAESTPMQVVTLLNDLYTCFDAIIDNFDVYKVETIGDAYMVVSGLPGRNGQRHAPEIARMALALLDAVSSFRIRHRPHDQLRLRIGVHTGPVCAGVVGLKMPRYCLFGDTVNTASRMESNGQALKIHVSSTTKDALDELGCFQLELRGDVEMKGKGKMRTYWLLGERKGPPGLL
T1 sequence (P78324 whole entry, looked up, the tested form may be a part): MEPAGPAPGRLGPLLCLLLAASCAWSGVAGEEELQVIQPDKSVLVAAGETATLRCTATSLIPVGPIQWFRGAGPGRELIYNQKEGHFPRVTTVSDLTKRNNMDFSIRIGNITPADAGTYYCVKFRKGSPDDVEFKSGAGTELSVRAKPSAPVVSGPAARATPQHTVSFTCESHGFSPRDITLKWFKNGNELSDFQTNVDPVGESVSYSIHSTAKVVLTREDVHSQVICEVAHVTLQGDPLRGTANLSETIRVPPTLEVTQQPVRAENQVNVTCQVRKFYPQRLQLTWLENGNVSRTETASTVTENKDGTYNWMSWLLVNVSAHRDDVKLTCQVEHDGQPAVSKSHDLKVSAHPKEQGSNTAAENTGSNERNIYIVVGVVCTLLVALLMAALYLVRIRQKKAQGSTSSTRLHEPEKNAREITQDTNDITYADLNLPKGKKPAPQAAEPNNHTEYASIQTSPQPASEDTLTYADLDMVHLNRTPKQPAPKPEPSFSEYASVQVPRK
T1 sequence (Q08722 whole entry, looked up, the tested form may be a part): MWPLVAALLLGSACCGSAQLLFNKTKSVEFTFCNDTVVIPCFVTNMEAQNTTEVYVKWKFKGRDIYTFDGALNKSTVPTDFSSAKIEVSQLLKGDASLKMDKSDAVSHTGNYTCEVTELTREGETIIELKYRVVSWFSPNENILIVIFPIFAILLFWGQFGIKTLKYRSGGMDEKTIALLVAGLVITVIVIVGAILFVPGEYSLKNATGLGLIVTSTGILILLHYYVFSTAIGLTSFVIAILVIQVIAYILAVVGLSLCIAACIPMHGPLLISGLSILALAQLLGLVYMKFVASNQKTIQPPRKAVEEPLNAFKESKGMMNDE

For the compound `N=S(=O)(O)Cc1noc2ccccc12`, the Potency result in [1], in test [2], in test [3], in test [4], in test [5] and in test [7] was “inactive” in each case. Also, the Potency result in test [8], in test [9] and in test [10] was “inactive” throughout. For the same compound, the result in test [6] was inactive.

Turning to `O=C(O)Cc1c[nH]c2ccc(O)cc12`, the Potency result in [1], in test [2], in test [11], in test [4], in [12] and in test [7] was “inactive” each time. Moreover, the Potency entry in [8] was “inactive”. Also, in [6], the outcome was inactive. Moreover, the Potency in [9] is 56.2 µM (active).

For the compound `C=C1C(=O)O[C@@H]2[C@H]3O[C@]3(C)CCC=C(C)CC[C@@H]12`, the Potency entry in test [1], in test [2], in [12], in test [7], in test [8] and in [9] was “inactive” throughout. Besides, in [10], the Potency entry is “inactive”. The Potency in test [11] is 18.5 µM (active); in test [4], 11.7 µM (active). For the same compound, the outcome in [6] was inactive.

With `CCCCCCCCCCCCCCC[C@H](O)[C@H](N)CO`, the Potency entry in test [1], in [2], in test [3], in test [4], in test [5] and in [12] was “inactive” each time. The Potency result in test [7], in test [8], in [9] and in test [10] was “inactive” in each case. For the same compound, the outcome in test [6] was inactive.

`C=CCn1c(=O)c2c(nc(-c3ccc(S(=O)(=O)O)cc3)n2C)n(C)c1=O`: the Potency entry in test [1], in [2], in test [3], in test [4], in test [5] and in test [12] was “inactive” throughout. The Potency result in test [7] and in test [8] was “inactive” throughout. Also, the outcome in [6] was inactive. Moreover, the Potency in test [9] is 15.8 µM (active); in [10], 2.99 µM (active).

With `C[C@H]1CC2C3CCC4=CC(=O)C=C[C@]4(C)[C@@]3(Cl)[C@@H](O)C[C@]2(C)[C@@]1(O)C(=O)CO` (some centres undefined), the Potency entry in test [1], in [2], in test [3], in [4], in [5] and in [12] was “inactive” throughout. Also, the Potency entry in [7], in [8], in [9] and in test [10] was “inactive” throughout. In addition, the outcome in test [6] was inactive.

On to `NCCS(=O)O`, for which the Potency entry in [1], in test [2], in [3], in [4], in [5] and in test [12] was “inactive” in each case. Further, the Potency result in [7], in test [8], in test [9] and in [10] was “inactive” each time. Also, the outcome in [6] was inactive.

In the case of `N=C(N)SCCN`, the Potency result in test [1], in test [2], in [3], in test [4], in [5] and in test [12] was “inactive” each time. Besides, the Potency result in test [7], in test [8], in test [9] and in [10] was “inactive” each time. In addition, the outcome in test [6] was inactive.

Take `CN1Cc2sccc2C(c2ccc(O)c(O)c2)C1` (centres undefined): the Potency result in test [1], in test [2], in test [3], in test [4], in [5] and in test [12] was “inactive” each time. Besides, the Potency entry in [7], in test [8] and in test [10] was “inactive” throughout. Besides, in test [9], the Potency was 39.8 µM (active).

For the compound `CNc1ncnc2c1ncn2[C@H]1C[C@H](OP(=O)(O)O)[C@@H](COP(=O)(O)O)O1`, the Potency entry in test [1], in [2], in test [4], in [5], in test [7] and in [8] was “inactive” each time. Moreover, the Potency result in test [9] and in test [10] was “inactive” in each case. Moreover, the outcome in test [6] was inactive.

On to `CC[n+]1c(/C=C/C=C2/N(C)c3ccccc3C2(C)C)sc2ccccc21`, for which the Potency result in [1], in test [2] and in [8] was “inactive” each time. Moreover, the Potency in test [11] was 0.233 µM (active); in [4], 0.233 µM (active); in test [7], 7.36 µM (active); in test [9], 35.5 µM (active).

With `CNCCc1cnc(CCC(c2ccccc2)c2ccccc2)[nH]1`, the Potency entry in test [1], in [2], in test [11], in test [5], in test [12] and in test [7] was “inactive” in each case. For the same compound, the Potency entry in test [8] and in test [10] was “inactive” each time.

For `CCCCOc1cc(CC2CNC(=O)N2)ccc1OC` (centres undefined), the Potency entry in test [1], in test [2], in test [3], in test [4], in test [5] and in test [12] was “inactive” throughout. Further, the Potency entry in [7], in test [8], in test [9] and in [10] was “inactive” throughout. Moreover, the outcome in test [6] was inactive.

Regarding `O=C(O)c1ccccc1Nc1ccccc1`, the Potency entry in [1], in [2], in [3], in test [4], in test [5] and in [12] was “inactive” throughout. The Potency result in test [7], in test [8] and in test [10] was “inactive” each time.

Turning to `CC(C)[C@@H]1CC[C@@H](C)C[C@@H]1P(=O)(c1ccccc1)c1ccccc1`, the Potency result in [1], in test [2], in [3], in [4], in [5] and in [12] was “inactive” each time. The Potency entry in [7], in [8], in [9] and in [10] was “inactive” throughout. In addition, the outcome in [6] was inactive.

Take `NOCC(=O)O`: the Potency result in test [1], in test [2], in test [4], in [5], in test [12] and in test [7] was “inactive” throughout. The Potency result in test [8], in test [9] and in test [10] was “inactive” throughout. In addition, the outcome in test [6] was inactive.

(Values after PubChem BioAssay (NCATS).)
